DSG3 Ab inh: blocks pemphigus antibody binding to human desmoglein-3 | DSG3-coupled beads, scFv-anti-DSG3-GFP binding, flow cytometry; active compounds read low | binding (percent of control), % at 10 µM | 310,000 compounds, 0.48% hits;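 active = binding more than 3 SD below its plate's average and above zero; inconclusive = below that plate limit but binding exactly zero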;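 also: hits lower antibody fragment binding to DSG3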
Target sequence (P32926 whole entry, looked up, the tested form may be a part): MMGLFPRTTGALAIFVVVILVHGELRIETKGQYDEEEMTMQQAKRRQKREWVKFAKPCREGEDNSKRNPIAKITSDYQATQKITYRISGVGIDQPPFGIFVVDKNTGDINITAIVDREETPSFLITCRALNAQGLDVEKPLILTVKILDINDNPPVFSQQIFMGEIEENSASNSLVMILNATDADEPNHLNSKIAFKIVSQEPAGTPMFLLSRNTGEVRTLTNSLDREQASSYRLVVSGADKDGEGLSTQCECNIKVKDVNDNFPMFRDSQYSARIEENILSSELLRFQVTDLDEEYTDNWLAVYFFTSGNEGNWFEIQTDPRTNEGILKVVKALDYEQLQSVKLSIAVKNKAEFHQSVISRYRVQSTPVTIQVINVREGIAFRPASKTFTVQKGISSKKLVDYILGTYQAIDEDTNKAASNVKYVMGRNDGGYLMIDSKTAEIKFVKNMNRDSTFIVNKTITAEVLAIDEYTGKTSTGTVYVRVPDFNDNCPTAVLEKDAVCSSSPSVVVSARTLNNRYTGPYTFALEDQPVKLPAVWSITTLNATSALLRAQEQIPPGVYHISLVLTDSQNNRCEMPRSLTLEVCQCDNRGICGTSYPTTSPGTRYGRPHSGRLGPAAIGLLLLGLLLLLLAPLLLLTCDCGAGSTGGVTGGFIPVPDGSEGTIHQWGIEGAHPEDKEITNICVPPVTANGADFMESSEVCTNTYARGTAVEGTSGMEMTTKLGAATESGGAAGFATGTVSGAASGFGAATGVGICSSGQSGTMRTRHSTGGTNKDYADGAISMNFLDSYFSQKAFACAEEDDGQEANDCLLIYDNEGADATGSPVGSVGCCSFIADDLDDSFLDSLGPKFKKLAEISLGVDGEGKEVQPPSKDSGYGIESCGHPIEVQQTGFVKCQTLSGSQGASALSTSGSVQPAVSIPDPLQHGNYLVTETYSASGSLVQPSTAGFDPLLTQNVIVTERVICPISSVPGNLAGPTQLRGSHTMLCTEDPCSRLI
NTR1 agonist: activates human neurotensin receptor 1 | P30989 | NTR1-U2OS beta-arrestin-GFP spot imaging, agonist mode | activation, % at 20 µM | 330,000 compounds, 0.17% hits | AID 493036;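 active = activation at or above 40% of the spot to cytoplasm intensity ratio, with at least 20 cells analyzed; inconclusive = wells under 20 cells, flagged as cytotoxic or low count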;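 also: 0% = DMSO without peptide and 100% = 100 nM NTR1 peptide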
AI-2 QS modul: Vibrio harveyi AI-2 quorum sensing modulation | AID 2094 | activity change, % at 7.5 µM | Vibrio harveyi JMH597 AI-2 luminescence/OD600 ratio, 9 h; active compounds read low; strain lacks LuxN and CqsS sensors; 0 = neutral-control median | 300,000 compounds, 0.4% hits; in the data active = activity change below about -75%, passing the limit was not always enough; inconclusive = no clear call, values can overlap the other calls;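 also: luminescence divided by OD600 gain over 9 h not by final OD600 alone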
VLA-4 inh: inhibition in a human VLA-4 binding assay. P13612. VLA-4 expressing cells, ligand binding flow cytometry. inhibition, % (about 7 µM as worked out from the volumes in the protocol). 330,000 compounds, 0.2% hits; in the data active = inhibition above about 50%
JMH597 growth: retest: inhibitors of Vibrio harveyi JMH597 growth; shares compounds with AI-2 QS modul; OD600 absorbance, 9 h; lacks LuxN and CqsS sensors; growth inhibition, % at 7.5 µM; 750 compounds, 1% hits;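 active = every replicate shows growth inhibition above 50%; inconclusive = at least half, but not all, replicates pass that cutoff; inactive = fewer than half of replicates pass it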
BB721 lum counter: retest counter-screen: luminescence loss in constitutive-on quorum sensing strain BB721. shares compounds with AI-2 QS modul. 750 compounds, 95% hits. inhibition, % at 7.5 µM. Vibrio harveyi BB721 luminescence, 9 h;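 active = inhibition above about 80% in every replicate, not just on average, limit read from the data; inconclusive = at least half of replicates past the limit, but not all; inactive = fewer than half of replicates past the limit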
BB721 growth: retest Vibrio harveyi BB721 growth inhibition | 750 compounds, 3% hits | OD600 absorbance, 9 h | growth inhibition, % at 7.5 µM | AID 2728 | shares compounds with AI-2 QS modul;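 active = every replicate shows growth inhibition above 50%; inconclusive = at least half but not all replicates above 50% inhibition; inactive = under half of replicates above 50% inhibition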
AI-2 QS JMH597: Vibrio harveyi AI-2 signaling luminescence modulation – JMH597 strain, confirmation; inhibition, % at 7.5 µM; Vibrio harveyi JMH597 AI-2 quorum sensing luminescence, 9 h; luxN and CqsS knockout, AI-2 only; 750 compounds, 97% hits; shares compounds with AI-2 QS modul;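 active = every replicate shows more than 75% inhibition of signal versus neutral control wells; inconclusive = half to three quarters of replicates exceed 75% inhibition; inactive = fewer than half of replicates exceed 75% inhibition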
Active calls of the source: *; ? = inconclusive; / = not tested or not shown. Rows were chosen to be rich in hits. Some 1.1% of all compounds tested hit in one or more screens of this group.

SMILES	DSG3 Ab inh	NTR1 agonist	AI-2 QS modul	VLA-4 inh	JMH597 growth	BB721 lum counter	BB721 growth	AI-2 QS JMH597
N#Cc1cc2c(nc1Cl)CCC2	105	1	13	19	/	/	/	/
COc1cc(C(=O)N2CCN(c3ccccc3Cl)CC2)ccc1OCC(=O)N1CCOCC1	98	-3	/	35	/	/	/	/
Cc1cccc(-c2nnc(SCc3ccccc3)o2)c1	/	2	-89*	-1	43	96*	?	97*
CSc1ccc(Cl)c(C(=O)Nc2ccc(OCC(N)=O)cc2)c1	109	0	?	8	14	6	15	5
Cc1cccc(CSc2nnc(-c3ccccn3)n2N)c1	95	1	-90*	-7	-4	92*	3	94*
O=C(CNC(=O)c1cccc(Br)c1)N/N=C/c1cccs1	113	0	-83*	2	-30	91*	-18	91*
COc1ccc(S(=O)(=O)n2cccc2)cc1	104	-1	?	10	24	96*	-24	99*
Oc1oc(-c2ccccc2)nc1C=NCc1ccccc1	103	4	?	7	14	93*	22	95*
O=C(COC(=O)[C@@H]1CCCN1C(=O)c1cccs1)Nc1cccc(Cl)c1	/	4	/	-5	/	/	/	/
CC(OC(=O)[C@@H](NC(=O)OCc1ccccc1)C(C)C)C(=O)Nc1ccc(N2CCOCC2)cc1 (stereo partly specified)	115	/	/	/	/	/	/	/
CC(C)(C)c1ccc(OCC(=O)NCc2ccco2)cc1	102	0	?	-10	24	88*	10	94*
COc1ccc(CC(=O)O/N=C(\N)c2ccc(OC)cc2)cc1	105	2	-94*	-4	-13	97*	-62	98*
CC1=C(C(=O)N(C)C)CC(CC(=O)NCC2CCCCC2)C(=O)N1CCCN1CCCC1=O (stereo unspecified)	106	/	/	/	/	/	/	/
O=C(/C=C/c1cccc(Cl)c1)NCc1cccs1	100	2	-83*	20	16	90*	15	91*
CCN(CC)S(=O)(=O)c1ccc(NC(=O)Cn2cnc3ccccc3c2=O)cc1	100	0	-94*	16	23	99*	13	99*
Cc1ccc(S(=O)(=O)N2CCN(CC(=O)Nc3ccc([N+](=O)[O-])cc3)CC2)cc1C	87	2	25	7	/	/	/	/
CC(=O)c1c(C)cc(C)c(CSc2nnc(-c3ccco3)o2)c1C	100	8	-81*	-6	22	89*	16	91*
COc1ccc(/C=C/C(=O)Oc2cc(O)cc(O)c2)cc1	99	0	-95*	5	-8	98*	-20	99*
O=C(CCc1ccccc1)Nc1cc(Cl)ccc1O	/	1	-97*	-1	47	100*	46	100*
Cc1ccsc1/C=N/NC(=O)CNC(=O)c1ccccc1	97	-1	?	3	-9	93*	-1	95*
Cn1ncc2c1NC(c1ccc(F)cc1)SCC2=O (stereo unspecified)	98	/	/	/	/	/	/	/
O=C(/C=C/c1ccccc1Cl)NCc1ccco1	109	1	-83*	-1	5	93*	18	94*
O=S1(=O)C=C(Oc2ccc3ccccc3c2)c2ccccc21	96	2	-83*	-4	9	95*	-17	96*
Cc1ccc(NC(=O)C(=O)c2ccc(C)cc2)cc1	101	1	-93*	-4	3	97*	19	97*
CC1(c2ccccc2)NC(=O)N(CC(=O)NCCC2=CCCCC2)C1=O (stereo unspecified)	96	1	-90*	9	4	91*	-1	95*
SMILES	DSG3 Ab inh	NTR1 agonist	AI-2 QS modul	VLA-4 inh	JMH597 growth	BB721 lum counter	BB721 growth	AI-2 QS JMH597
CSc1nnc(-c2ccccc2)o1	101	-2	?	15	-1	10	8	8
COc1ccc(/C=N/Nc2ccc(C(=O)O)cc2)cc1OC	86	0	-93*	1	-9	96*	7	97*
CN(C)c1ccc(NC(=O)Cn2ncn3c(cc4ccccc43)c2=O)cc1	92	0	17	26	/	/	/	/
O=C(NCCCCCCCN1CCCCCCC1)C(C1CCCCC1)C1CCCCC1	105	/	/	/	/	/	/	/
O=C(O)CN1C(=O)/C(=C/c2ccccc2Cl)Oc2ccccc21	91	-2	10	-12	/	/	/	/
O=C(NCc1ccccc1F)Nc1ccc([N+](=O)[O-])cc1	96	0	?	8	15	91*	24	93*
O=C(CSc1n[nH]c(=O)n1C1CC1)Nc1ccc(F)c(Cl)c1	/	4	/	9	/	/	/	/
Cc1ccc(CNC(=O)CSc2ccc(-c3cccs3)nn2)cc1	75	-1	24	4	/	/	/	/
Cc1cc(C)cc(NC(=O)[C@H](NC(=O)[C@@H]2Cc3ccccc3CN2)c2ccccc2)c1	105	1	11	-3	/	/	/	/
COc1cc(NC(=O)COc2ccccc2[N+](=O)[O-])ccc1NC(=O)c1cccs1	103	/	11	/	/	/	/	/
CCc1ccc(OCC(=O)Nc2ccc(S(=O)(=O)Nc3ccccn3)cc2)cc1	97	2	-85*	9	-2	89*	-29	96*
O=C(CC(=O)Nc1ccccc1F)Nc1ccccc1F	105	0	7	-2	/	/	/	/
CCOc1ccccc1NC(=O)C(c1ccccc1)N1CCN(C(=O)c2ccco2)CC1 (stereo unspecified)	/	4	/	0	/	/	/	/
CN(C)S(=O)(=O)c1cccc(NC(=O)Cn2cnc3ccccc3c2=O)c1	100	0	-88*	1	15	96*	13	97*
O=C(NCc1ccc(Cl)cc1)C(=O)c1c[nH]c2ccccc12	101	-1	-89*	4	-18	97*	-31	98*
CCCCNC(=O)COC(=O)c1ccc(NS(=O)(=O)c2ccc3c(c2)OCCO3)cc1	100	2	-92*	7	15	98*	-14	99*
Cc1csc(N=Cc2ccc([N+](=O)[O-])o2)n1	101	/	/	/	/	/	/	/
COCCNC(=O)/C(C#N)=C/c1ccc(SC)cc1	81	0	8	7	/	/	/	/
O=C(Cc1n[nH]c(=O)c2ccccc12)Nc1cc(C(F)(F)F)ccc1-n1cncn1	-13	1	/	/	/	/	/	/
NS(=O)(=O)c1ccc(NC(=O)COC(=O)c2ccc(Cl)cc2[N+](=O)[O-])cc1	99	2	-13	4	/	/	/	/
N#Cc1nc(-c2ccc(F)cc2)oc1NCc1cccc2c1OCO2	100	8	?	13	3	89*	-10	93*
O=C(/C=C/c1cccc(Cl)c1)NCc1ccccc1	104	0	-89*	7	1	96*	0	97*
CCN(CC)c1ccc(/C=C(\C#N)C(N)=S)cc1	96	-4	11	-22	/	/	/	/
O=C(CN1C(=O)CSc2ccc(S(=O)(=O)N3CCOCC3)cc21)NCCc1ccccc1	99	/	/	/	/	/	/	/
c1ccc2c(c1)CNc1ccccc1-2	97	/	/	/	/	/	/	/

Screens deposited in PubChem by several laboratories.
